Source: PubChem BioAssay (Sanford-Burnham Center for Chemical Genomics)
HIF-2a inh: blocks HIF-2a reporter activity; AID 624352; 360,000 tested, 0.72% active; inhibition, % at 18.8 µM; 786-0 RCC cells HIF-2a reporter, luciferase luminescence, overnight;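 active = inhibition of the luminescence signal of 40% or more relative to plate controls, in a single-dose primary screen at 18.75 µM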
KKLEB tox: CF airway cell cytotoxicity counter-screen; KKLEB CF airway cells viability, ATPlite luminescence, overnight; stronger effect = lower value; cells stimulated with P. aeruginosa culture filtrate; activity change (cytotoxicity), % at 5 µM; 360,000 tested, 0.36% active; AID 602141;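 active = corrected activity change at or below -50% at 5 µM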
TROY signal inh: inhibitors of TROY-dependent NF-kB signaling; AID 1347056; 360,000 tested, 0.98% active; inhibition, % at 10 µM; Q293 LMP1-TROYcd NF-kB luciferase reporter, 4 h;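 active = compounds whose plate-normalised and pattern-corrected inhibition of the luciferase reporter signal at the single screening dose is 50% or more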
TWEAK Fn14 block: TWEAK-Fn14 signaling inhibition | TWEAK-stimulated Fn14 reporter cells, luciferase luminescence, 8 h | inhibition, % at 10 µM | 360,000 tested, 2% active | AID 1159606; in the data active = inhibition above about 50%
Peg3 prom inh: Peg3 promoter activity inhibition | HeLa PEG-Prom luciferase reporter, luminescence, overnight | inhibition, % at 20 µM | 360,000 tested, 1.7% active;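 active = inhibition of at least 50% at 20 µM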
CF NFkB block: cystic fibrosis NF-kB activation inhibition | KKLEB NF-kB-GFP reporter, PAF-induced, GFP fluorescence overnight | inhibition, % at 5 µM | 360,000 tested, 0.86% active;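 active = at least 50% inhibition at 5 µM, scaled per plate between neutral and stimulator controls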;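 note: PAF is a Pseudomonas aeruginosa culture filtrate used as stimulus; plate controls were PAF-stimulated DMSO wells for no effect and unstimulated DMSO wells for full effect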
* = called active by the depositor. In the library only some 4% were active in any assay of this set; here they are far more common.

`Cc1ccc(S(=O)(=O)N2CCOCC2)cc1C(=O)OCC(=O)Nc1ccc(Cl)cn1` gave HIF-2a inh -62, KKLEB tox 6, TROY signal inh 18, TWEAK Fn14 block 19, Peg3 prom inh 19 and CF NFkB block 7.
`Cc1cc(NC(=O)c2ccc3c(c2)OCCO3)ccc1NC(=O)c1ccco1` gave HIF-2a inh -175, KKLEB tox -5, TROY signal inh -41, TWEAK Fn14 block -26, Peg3 prom inh -197 and CF NFkB block 16.
For O=C1NN(c2ccccc2)C(=O)/C1=C/c1ccc(-c2ccc(Cl)c(C(=O)O)c2)o1 the results were HIF-2a inh 4, KKLEB tox 2, TROY signal inh 4, TWEAK Fn14 block -9, Peg3 prom inh 13 and CF NFkB block 2.
`Oc1cccc(-c2nc3ccccc3s2)c1` gave HIF-2a inh -107, KKLEB tox -11, TROY signal inh 16, TWEAK Fn14 block 54*, Peg3 prom inh -148 and CF NFkB block -8.
O=C(Nc1ccc(Cl)cc1)Nc1csc([N+](=O)[O-])c1 was read as HIF-2a inh -261, KKLEB tox -22, TROY signal inh 41, TWEAK Fn14 block 67*, Peg3 prom inh -153 and CF NFkB block 36.
COc1ccc(-n2cccc2/C=C2/NC(=O)N(c3cccc(Cl)c3)C2=O)cc1 was read as HIF-2a inh -77, KKLEB tox 3, TROY signal inh 76*, TWEAK Fn14 block 56*, Peg3 prom inh -63 and CF NFkB block 3.
For Cc1ccc(C)c(N2CCN(C(=O)Cc3c(C(=O)O)[nH]c4ccc(Cl)cc34)CC2)c1 the results were HIF-2a inh 14, KKLEB tox -7, TROY signal inh 7, TWEAK Fn14 block 1, Peg3 prom inh 8 and CF NFkB block 2.
`Cc1cccc(OCCN2C(=O)C(=O)c3cc(C)ccc32)c1` gave HIF-2a inh -79, KKLEB tox -14, TROY signal inh -35, TWEAK Fn14 block -30, Peg3 prom inh -76 and CF NFkB block 54*.
Screening O=C(Nc1cnn(C23CC4CC(CC(C4)C2)C3)c1)c1cnn2c(C(F)(F)F)cc(-c3ccco3)nc12 returned HIF-2a inh 2, KKLEB tox -25, TROY signal inh 81*, TWEAK Fn14 block 96*, Peg3 prom inh 71* and CF NFkB block 16.
Screening CC(=O)N(C)c1ccc(N=Nc2ccc3ncccc3c2)cc1 returned HIF-2a inh -79, KKLEB tox -10, TROY signal inh 13, TWEAK Fn14 block 62*, Peg3 prom inh -108 and CF NFkB block -18.
`CC1(C)CC2CC(C)(CN2C(=O)c2cc(-c3ccc(O)cc3)on2)C1` (configuration not stated) gave HIF-2a inh 2, KKLEB tox 2, TROY signal inh 62*, TWEAK Fn14 block -35, Peg3 prom inh -20 and CF NFkB block -11.
`COc1cc(C(=O)N2CCN(c3cccc(C)c3C)CC2)ccc1OCC(=O)N1CCOCC1` gave HIF-2a inh -1, KKLEB tox -11, TROY signal inh -8, TWEAK Fn14 block -8, Peg3 prom inh 2 and CF NFkB block -4.
O=C(c1cc(C2CC2)on1)N1CCN(C(c2ccccc2)c2ccccc2)CC1 was read as HIF-2a inh 19, KKLEB tox 21, TROY signal inh -11, TWEAK Fn14 block 11, Peg3 prom inh 0 and CF NFkB block 4.
For N#CC(c1ccc(Cl)cc1)c1ccc2c(C(F)(F)F)cc(C(F)(F)F)nc2n1 (configuration not stated) the results were HIF-2a inh -32, KKLEB tox -74*, TROY signal inh 79*, TWEAK Fn14 block 65*, Peg3 prom inh 52* and CF NFkB block 67*.
CCC(C)Nc1nc2c(c(=O)[nH]c(=O)n2C)n1CCOc1ccccc1 (configuration not stated) was read as HIF-2a inh 18, KKLEB tox -4, TROY signal inh 14, TWEAK Fn14 block 7, Peg3 prom inh 20 and CF NFkB block 19.
Screening C[C@H](CO)N1C[C@H](C)[C@@H](CN(C)C(=O)Nc2ccc(N3CCN(C)CC3)cc2)OCc2cnnn2CCCC1=O returned HIF-2a inh 5, KKLEB tox -8, TROY signal inh 22, TWEAK Fn14 block 3, Peg3 prom inh -16 and CF NFkB block -1.
O=C(Oc1c(-c2ccccc2)c(=O)n2c3c(cccc13)CC2)c1ccc(Cl)cc1 was read as HIF-2a inh 7, KKLEB tox 2, TROY signal inh 53*, TWEAK Fn14 block 9, Peg3 prom inh 4 and CF NFkB block 13.
`Cc1ccc(NC(=O)c2cc(S(=O)(=O)N3CCc4ccccc43)cn2C)cc1C` gave HIF-2a inh 25, KKLEB tox -20, TROY signal inh 9, TWEAK Fn14 block 34, Peg3 prom inh 52* and CF NFkB block 36.
For COC(=O)c1ccccc1NC(=O)c1ccc2c(c1)C(=O)N(Cc1ccco1)C2=O the results were HIF-2a inh 14, KKLEB tox 2, TROY signal inh 0, TWEAK Fn14 block -9, Peg3 prom inh 19 and CF NFkB block 3.
`CC1CCc2nc(N)c(C#N)c(-c3ccncc3)c2C1` (configuration not stated) gave HIF-2a inh 20, KKLEB tox -10, TROY signal inh -12, TWEAK Fn14 block 3, Peg3 prom inh 17 and CF NFkB block -9.
Screening Cc1cccc(-n2c(-c3csc(C)c3C)n[nH]c2=S)c1 returned HIF-2a inh -19, KKLEB tox 4, TROY signal inh 3, TWEAK Fn14 block 92*, Peg3 prom inh 2 and CF NFkB block 4.
For CN(C(=O)c1cccc(NC(=O)Cc2ccc(NC(=O)C3CCCN(C(=O)CCc4ccccc4)C3)cc2)c1)C1CCC1 (configuration not stated) the results were HIF-2a inh 7, KKLEB tox -1, TROY signal inh 39, TWEAK Fn14 block 48, Peg3 prom inh 2 and CF NFkB block 0.
O=C(NC(=O)c1ccccc1O)c1ccc2c(c1)CCO2 was read as HIF-2a inh -70, KKLEB tox 1, TROY signal inh 17, TWEAK Fn14 block 54*, Peg3 prom inh -56 and CF NFkB block 8.
Screening COc1ccc(-n2c(-c3ccc(Cl)cc3)c[n+]3c2CCc2ccccc2-3)cc1 returned HIF-2a inh 34, KKLEB tox -12, TROY signal inh 42, TWEAK Fn14 block 25, Peg3 prom inh 16 and CF NFkB block -9.
`C#CCn1cc(/C=N/Nc2nc3ccccc3[nH]2)c2ccccc21` gave HIF-2a inh -162, KKLEB tox -3, TROY signal inh -4, TWEAK Fn14 block 53*, Peg3 prom inh -106 and CF NFkB block -26.
